Rows were chosen to be rich in hits. Some 6% of all compounds tested hit in one or more screens of this group.
DRD3 agonist: activates the human D3 dopamine receptor. AID 652048. max activation, %. 410,000 compounds, 0.58% hits. P35462. D3R DiscoveRx beta-arrestin cells, luminescence, 90 min; in the data active = max activation above about 30%
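Cells at 1500/well, incubated overnight, then treated with pinned compounds (dopamine as control) for 90 min at 37 degrees C. DiscoveRx reagent added for 30 - 60 minutes at room temperature; luminescence read.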
D1 ag: activates the human D1 dopamine receptor | P21728 | HEK293 T-REx D1 cells, calcium flux, agonist mode | activation, % at 2 µM | 360,000 compounds, 1% hits | AID 504660; in the data active = activation above about 30%
Target sequence (P21728 whole entry, looked up): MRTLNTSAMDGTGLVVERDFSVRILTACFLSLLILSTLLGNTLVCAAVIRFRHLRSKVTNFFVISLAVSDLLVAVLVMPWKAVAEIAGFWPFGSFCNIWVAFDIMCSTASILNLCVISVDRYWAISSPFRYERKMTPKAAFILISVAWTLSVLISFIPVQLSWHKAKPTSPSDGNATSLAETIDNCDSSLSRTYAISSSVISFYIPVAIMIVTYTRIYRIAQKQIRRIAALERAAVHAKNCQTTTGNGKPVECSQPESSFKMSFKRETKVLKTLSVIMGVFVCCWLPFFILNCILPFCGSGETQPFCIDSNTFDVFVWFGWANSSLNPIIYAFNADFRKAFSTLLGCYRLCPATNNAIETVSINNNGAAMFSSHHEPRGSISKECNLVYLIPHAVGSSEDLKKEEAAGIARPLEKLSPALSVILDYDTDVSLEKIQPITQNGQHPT
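Inducible HEK293 T-REx D1 cells, force-coupled to calcium signalling, were plated at 4000 cells/well with tetracycline and held overnight at 30 C. After no-wash calcium dye loading, compound-evoked calcium rise over 180 s flagged agonists.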
D1 PAM: potentiators of human D1 dopamine receptor; P21728; HEK293 TREx D1 cells, calcium flux, dopamine EC20 potentiation; potentiation, % at 10 µM; 360,000 compounds, 0.036% hits; AID 504651; in the data active = potentiation above about 30%
D1 antagonist: human D1 dopamine receptor antagonism. P21728. HEK293 TREx D1 cells, calcium flux, dopamine EC80; active compounds read low. activity change, negative = inhibition, % at 10 µM. 360,000 compounds, 3.2% hits; in the data active = activity change below about -30%
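Inducible Hek293 Trex D1 cells (tetracycline, overnight, 30 C). Calcium dye 30–90 min RT. Antagonist mode: EC80 dopamine added after 180 s compound read.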
D3 antag: D3 dopamine receptor (human) antagonism. D3R cells, DiscoveRx beta-arrestin luminescence, antagonist mode; active compounds read low. max response, negative = inhibition, %. 360,000 compounds, 2.5% hits; in the data active = max response below about -50%; inconclusive = no clear call, values can overlap the other calls
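Cells expressing the human receptor were seeded at 1500 cells/well, incubated overnight at 37 degrees C in 5% CO2, then exposed to library compounds with dopamine controls for 90 minutes at 37 degrees C before luminescent detection.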
Numbers stand for hits; – = inactive; ? = inconclusive; · = not tested or not shown; ! = not confirmed by another sample.

SMILES | DRD3 agonist | D1 ag | D1 PAM | D1 antagonist | D3 antag
Cc1ccc(NC(=O)CCCSc2nc3ccccc3[nH]2)cc1 | – | – | – | -33 | –
CCOC(=O)c1cc(=O)[nH]c2ccccc12 | – | – | – | – | –
Cn1c(CN2CCCCC2)nc2cc(NS(=O)(=O)c3ccc(F)cc3)ccc21 | – | – | – | – | -73.3
O=C(Nc1ccc(F)cc1)c1cccc(N2C(=O)C3C4C=CC(C5CC45)C3C2=O)c1 (centres undefined) | – | – | – | -38 | –
CC(C)Cc1nc(C(N)=O)c2[nH]c(=O)n(-c3ccc(F)cc3)c2n1 | – | – | – | – | –
COc1cc(OC)cc(-c2nc3nc(C)c(CCC(=O)Nc4cc(C)cc(C)c4)c(C)n3n2)c1 | – | – | – | – | ·
CCc1nnc2n1N(C(C)=O)C(c1ccc(C(C)(C)C)cc1)=C(C(C)=O)S2 | – | – | – | · | ·
CC(C)CCN(CC(=O)NC1CCCC1)C(=O)C(=O)Nc1ccc2c(c1)OCCO2 | – | – | – | – | –
COc1ccc(Br)cc1CNC(=O)C1CCN(S(=O)(=O)N2CCCCC2)CC1 | – | – | – | – | –
O=C(COc1ccc2ccccc2c1Br)N1CCCCC1 | – | – | – | -31.7 | –
CCOc1ccc(NC(=O)N2CC=C(c3c[nH]c4ccccc34)CC2)cc1 | – | – | – | -35 | ·
CC(=O)OCC1(C)CN(c2ccccc2)N(C(=O)c2ccc(C(C)(C)C)cc2)C1=O (centres undefined) | – | – | – | -64 | –
COc1ccccc1CNC(=O)CCCCn1c(=O)c2ccccc2n(Cc2ccccc2C)c1=O | – | – | – | – | ·
O=C(COC(=O)c1ccccc1Br)NCCN1C(=O)CSC1=O | – | – | – | – | –
O=C(CN1C(=O)COc2ccc(Cl)cc21)Nc1cccc(F)c1 | – | – | – | – | ·
C=C(C)CSC1=C(C#N)C(c2ccsc2)CC(=O)N1 (centres undefined) | – | – | – | -38.9 | –
COc1ccc(NC(=O)C2CCCN(CCCc3ccccc3)C2)cc1OCC(C)C (centres undefined) | – | 90 | – | – | –
CC(C)c1ccc(C2=NC(c3ccncc3)=Nc3ccc(F)cc3N2)cc1 | – | – | – | – | ·
Cc1cc(C)cc(NC(=O)CN2C(=O)CCc3cc(S(=O)(=O)N4CCCCC4)ccc32)c1 | – | – | – | – | ·
COc1cccc(NC(=O)C(CCSC)NC(=O)C2CCC(C)CC2)c1 (centres undefined) | – | – | – | – | ·
Cc1nn(CCCC(=O)Nc2ccccc2C(F)(F)F)c(=O)c2c1sc1ccccc12 | – | – | – | – | ·
CC(CCc1ccccc1)NC(=O)c1cccc([N+](=O)[O-])c1 (centres undefined) | – | – | – | – | –
O=C(NN1C(=O)/C(=C/c2cccc(O)c2)SC1=S)c1ccccc1O | – | – | – | – | –
CC(=O)c1ccc(OCc2cc(C(=O)N(C)C3CCOC3)no2)cc1 (centres undefined) | – | – | – | – | –
NC(=O)C1c2ccccc2Oc2ccccc21 | – | – | – | – | –
SMILES | DRD3 agonist | D1 ag | D1 PAM | D1 antagonist | D3 antag
CCOCCCn1c(=N)c(C(=O)NCc2cccnc2)cc2c(=O)n3ccccc3nc21 | – | – | – | – | ·
COc1cc2c(cc1OC)C1O[C@](CCCCN3C(=O)c4ccccc4C3=O)(C2)OC2=C1C(=O)OC1(CCCCC1)C2 | · | – | – | – | ·
C#CCN(C[C@@H]1[C@@H](OC(=O)NCC2CCCCC2)[C@@H](OC(=O)NCC2CCCCC2)Cn2c(=O)ccc(=O)n21)S(=O)(=O)c1ccc(C)cc1 | – | · | · | · | -81
CCOc1ccccc1N1CCN(C(=O)c2cc[n+]([O-])cc2)CC1 | – | – | – | – | -63.1
CCC(=O)Nc1sc2c(c1C(=O)Nc1ccc(Br)cc1)CCCCC2 | – | – | – | -31 | ·
CCc1cccc(CC)c1NC(=O)Cn1nnc2sc3c(c2c1=O)CCCC3 | – | – | – | – | ·
CCc1cc(C(=O)N2CCOCC2)c(NC2=NS(=O)(=O)c3ccccc32)s1 | – | – | – | – | -69
COc1cc(OC)c2ccc(=O)oc2c1C(CCN1CCN(c2ccccc2)CC1)c1ccc(N(C)C)cc1 (centres undefined) | – | – | – | -74 | -115
COc1ccc(-c2nnc(SCC(=O)Oc3cc(C)ccc3C)o2)cc1 | – | – | – | – | ·
COc1ccc(OC)c(CN2CCN(c3ccccc3OC)CC2)c1 | – | – | – | – | -92
CC(=O)Nc1c(C)nn(-c2ccccc2)c1N1CCC(C(=O)Nc2cc(F)ccc2F)CC1 | – | – | – | – | ·
COc1cccc(CNC(=O)C(=O)NCC(c2ccc3c(c2)OCO3)N2CCOCC2)c1 (centres undefined) | – | – | – | – | ·
Cc1noc(NS(=O)(=O)c2ccc(NC(=O)C(Cl)(Cl)Cl)cc2)c1C | – | – | – | – | –
Nc1nc(-c2ccc(Cl)cc2)nc(-c2ccc(Cl)cc2)n1 | – | – | – | -35 | –
CCCCN(CCCC)S(=O)(=O)c1ccc(C(=O)Nc2nnc(CSC)o2)cc1 | – | – | – | – | -113
CCCNC(=O)c1cnc2c(-c3ccc(OCC)c(OCC)c3)c(C)nn2c1-c1ccccc1 | – | – | – | – | ·
COc1ccc2c(n1)Sc1nc3ccccc3nc1N2 | – | 261.6 | – | – | –
CC(C)CCN(Cc1ccco1)C(=O)Cn1ncc2c([nH]c3ccccc32)c1=O | – | – | – | – | ·
Cc1nn(C(=O)c2ccccc2)c(C)c1S(=O)(=O)N1CCOCC1 | – | – | – | – | ·
Oc1ccc(/C=C/c2ccc3cccc(O)c3n2)cc1Br | – | 37 | – | – | –
O=[N+]([O-])c1ccc(COc2ccccc2/C=N/O)cc1 | – | – | – | -49 | –
CC1CCCCN1S(=O)(=O)c1ccc(C(=O)Nc2nnc(-c3ccccc3Cl)o2)cc1 (centres undefined) | – | – | – | – | -70.6
Cc1ccc2c(c1)N(CCC(=O)NCc1ccccn1)C(=O)CO2 | – | – | – | – | -64
O=C(O)c1cccc(S(=O)(=O)Nc2ccc3[nH]c(=O)[nH]c3c2)c1 | – | – | – | – | –
CC(=O)Nc1cccc(C(=O)/C=C/c2cccs2)c1 | – | – | – | – | -62
SMILES | DRD3 agonist | D1 ag | D1 PAM | D1 antagonist | D3 antag
CCOc1ccc2[nH]c(=O)c(CN(Cc3ccco3)Cc3nnnn3Cc3ccccc3)cc2c1 | – | – | – | -44 | –
Cc1cc2c(s1)c1cnn(Cc3ccc(-c4ccccc4)cc3)c(=O)c1n2C | · | – | – | – | ·
CC(C)[C@H](N)c1nnc(SCc2ccc(Cl)cc2)o1 | – | – | – | – | –
Cc1cccc(-n2c(=O)[nH]c3c(C(N)=O)nc(CC(C)C)nc32)c1 | – | – | – | -35.8 | –
Cc1ccc(S(=O)(=O)N2CCN(c3ncnc4sccc34)CC2)cc1C | – | – | – | – | –
CC1=NN(c2ccccc2)C(=O)/C1=C\C=C1\N(C)c2ccccc2C1(C)C | – | 44 | – | -32 | –
COc1ccccc1NC(=O)CSc1nnc(Cc2cccn2C)n1CCc1ccccc1 | – | – | – | -31.1 | –
Cc1ccc(CCNC(=O)c2c[nH]c3ccc(S(=O)(=O)Nc4cccc(C(F)(F)F)c4)cc3c2=O)cc1 | – | – | – | – | ·
CCCCn1nnnc1SCC(=O)NCc1ccco1 | – | – | – | -33 | –

Screening results (PubChem BioAssay)
